Results published in PubChem BioAssay (NCI).
Values joined by “and” are separate entries in the source; they are usually repeats but may differ in a detail not shown here. Equal values may be shown once. About 79,000 compounds went through this panel and 15% of them were active in at least one assay; those are over-represented in the sample as a whole. Active and inactive are the calls of the source. No stated cut-off is given here; in the data, active means growth inhibition above about 70%; inactive means the rest.

Assay: NCI Yeast Anticancer Drug Screen. Data for the bub3 strain (AID 167)
Conditions: S. cerevisiae bub3 mutant strain, at 5.0 µM (retest, dose inferred, filed as 0.5), stronger effect = higher value
Outline: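 Growth of a checkpoint-deficient yeast mutant is measured after compound exposure. Values represent inhibition relative to vehicle.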
With `COC1=C(OC)C(=O)C(Sc2ccc3ccccc3c2)=CC1=O` the growth inhibition was 3% (inactive). In the case of `COc1nc2c(c(=O)n1C)N=C(c1ccccc1)[C@H](C(CC(=O)c1ccccc1)c1ccccc1)C(c1ccccc1)N2` (stereo not given in full), the growth inhibition is reported as 0% (inactive). With `Cc1cc(-c2cc(C)c(O)c(C(C)(C)C)c2)cc(C(C)(C)C)c1O` the growth inhibition was 43% (inactive) and 5% (inactive). With `Nc1cc(N)c(N=Nc2cccc3c(S(=O)(=O)O)cccc23)cc1N=Nc1cc([N+](=O)[O-])ccc1O` the growth inhibition was 19% (inactive). For `Nc1ccc(F)cc1S`, the growth inhibition was 61% (inactive). For `Brc1ccccc1-c1ncc(-c2ccccc2)o1`, the growth inhibition was 40% (inactive). In the case of `COc1cc(C2SCC(=O)N2c2ccc(-c3ccc(-n4c(-c5ccccc5)nc5ccccc5c4=O)cc3)cc2)ccc1O` (stereo not given), the growth inhibition is reported as -14% (inactive). For `Nc1ncnc2c1ncn2C1OC(CO)CC1O` (stereo not given), the growth inhibition was 34% (inactive) and 22% (inactive). In the case of `COc1cc(CSc2ccc(O)cc2)cc(O)c1O`, the growth inhibition is reported as -7% (inactive). In the case of `CCOC(=O)C1N=[N+](c2ccccc2)C(=O)/C1=C\n1c(=S)[nH]c2ccc([N+](=O)[O-])cc21` (stereo not given), the growth inhibition is reported as 97% (active). For `CNC(=O)OCc1c(COC(=O)NC)c2n(c1C)-c1ccc(OC)cc1CCC2`, the growth inhibition was 45% (inactive). In the case of `O=C(NNc1ccccc1)c1ccc(Cl)c(Cl)c1`, the growth inhibition is reported as -5% (inactive). In the case of `Cc1ccc(CC2(OCCN(C)C)CCC(C(C)(C)C)CC2)cc1` (stereo not given), the growth inhibition is reported as 11% (inactive) and 7% (inactive). In the case of `C[C@]12CC[C@H](O)CC1=CC[C@@H]1C2CC[C@]2(C)C(=O)NC(=O)CC12` (stereo not given in full), the growth inhibition is reported as -4% (inactive). With `CCCC/C=C/C(C)(C(=O)OCC)C(=O)OCC` the growth inhibition was -2% (inactive).
